Experimental data published in PubChem BioAssay (Tox21).
Inconclusive results are not listed. Active and inactive are the calls of the source. Unless noted, calls come from the whole dose curve; as a rule, active = well fitted curve in the direction sought with a large enough effect in the repeat runs; inconclusive = weak or mixed curves; inactive = no such curve, though single readings can be large; an effect the other way counts as inactive or inconclusive.

Experiments:
[1] = qHTS assay to identify small molecule agonists of the RXR signaling pathway - cell viability counter screen (AID 1159529);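 note: HEK 293T cells carrying an RXR-alpha UAS beta-lactamase reporter; series mostly up to about 77 µM; nearly all actives have a fitted effect of over 50% in size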
In short: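 Counter screen: CellTiter-Glo luminescence. Cells: RXR-alpha-UAS-bla HEK 293T. Medium: 2% charcoal-stripped FBS. Treatment: 16 h, 37 C. Reagent incubation: 30 min, RT.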

[2] = qHTS assay to identify small molecule antagonists of the retinoid acid receptor (RAR) signaling pathway - cell viability counter screen (AID 1159551); note: nearly all actives have a fitted effect of over 35% in size
In short: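 Luminescent ATP quantitation (CellTiter-Glo) gave cell viability in C3RL4 cells exposed to test chemicals for 6 h at 37 C alongside 1 uM final retinol.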

[3] = qHTS assay to identify small molecule agonists of the retinoic acid receptor (RAR) signaling pathway (AID 1159553)
In short: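 Luminescence from a RARE-driven luciferase reporter in C3RL4 cells served as the read-out, measured after 30 min with detection reagent at room temperature. Compounds in DMSO were applied for 6 hr at 37 C following overnight seeding.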

[4] = molecular target: Luciferin 4-monooxygenase (Photinus pyralis) (UniProt P08659); experiment: qHTS assay to identify small molecule inhibitors of firefly luciferase (AID 1224835); note: series mostly up to about 120 µM; nearly all actives have a fitted effect of over 25% in size
Sequence of Luciferin 4-monooxygenase (Photinus pyralis) (P08659 whole entry, looked up): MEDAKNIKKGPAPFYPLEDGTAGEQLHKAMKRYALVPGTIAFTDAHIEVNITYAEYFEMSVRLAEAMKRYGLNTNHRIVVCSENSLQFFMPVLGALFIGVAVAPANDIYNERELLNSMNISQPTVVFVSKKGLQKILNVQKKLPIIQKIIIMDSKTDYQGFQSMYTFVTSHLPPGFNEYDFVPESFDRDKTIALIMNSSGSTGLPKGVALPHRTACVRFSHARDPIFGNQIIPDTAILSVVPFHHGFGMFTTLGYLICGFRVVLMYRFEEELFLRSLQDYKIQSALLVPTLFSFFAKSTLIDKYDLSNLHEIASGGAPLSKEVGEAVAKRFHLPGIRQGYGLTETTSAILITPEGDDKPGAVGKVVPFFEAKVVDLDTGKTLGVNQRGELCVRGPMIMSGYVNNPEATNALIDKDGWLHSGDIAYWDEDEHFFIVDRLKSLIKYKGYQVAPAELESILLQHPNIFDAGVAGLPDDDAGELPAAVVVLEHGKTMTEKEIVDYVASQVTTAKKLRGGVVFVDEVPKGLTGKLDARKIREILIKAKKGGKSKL
In short: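 Biochemical qHTS: compounds run as interplate titrations against purified firefly enzyme, with D-luciferin and ATP each at its KM concentration. Light output recorded by CCD imaging.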

[5] = qHTS assay to identify small molecule agonists of the constitutive androstane receptor (CAR) signaling pathway - cell viability counter screen (AID 1224836); note: series mostly up to about 92 µM; nearly all actives have a fitted effect of over 45% in size
In short: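 Double-stable HepG2 hepatoma cells (hCAR plus CYP2B6-2.2kb) are treated for 23 h at 37 C with test compounds in 15-point concentration series. PK11195 at 0.75 uM final is co-added. Cell viability is quantified by CellTiter-Fluor.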

[6] = molecular target: Nuclear receptor subfamily 1 group I member 3 (Homo sapiens) (UniProt Q14994); experiment: qHTS assay to identify small molecule antagonists of the constitutive androstane receptor (CAR) signaling pathway (AID 1224838);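 note: HepG2 cells stably expressing hCAR with CYP2B6 luciferase reporter stimulated by CITCO; nearly all actives have a fitted effect of over 40% in size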
Sequence of Nuclear receptor subfamily 1 group I member 3 (Homo sapiens) (Q14994 whole entry, looked up): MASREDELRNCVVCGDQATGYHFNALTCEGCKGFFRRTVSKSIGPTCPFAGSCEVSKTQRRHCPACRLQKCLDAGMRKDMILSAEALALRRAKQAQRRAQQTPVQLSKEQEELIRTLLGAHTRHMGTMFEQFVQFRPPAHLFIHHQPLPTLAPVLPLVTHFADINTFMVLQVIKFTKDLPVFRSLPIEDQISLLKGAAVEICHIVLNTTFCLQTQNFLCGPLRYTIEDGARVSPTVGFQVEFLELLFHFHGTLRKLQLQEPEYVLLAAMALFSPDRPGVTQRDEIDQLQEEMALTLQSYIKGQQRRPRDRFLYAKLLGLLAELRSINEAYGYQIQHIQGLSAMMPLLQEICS
In short: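 HepG2-CYP2B6-hCAR cells; 4 h pre-incubation; cpd (15 conc) + CITCO 50 nM final; 24 h, 37 C/5% CO2; ONE-Glo, luminescence.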

[7] = qHTS assay to identify small molecule antagonists of the estrogen related receptor signaling pathway with the pleiotropic PPARgamma coactivator (PGC) from Tox21 10K library - cell viability counter screen (AID 1224840; active = well fitted cell-killing curve with a large enough effect in the repeat runs, not every such curve was filed as active; note: nearly all actives have a fitted effect of over 40% in size)
In short: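 PGC/ERR cells, 2,000/well; 6 h pre-incubation 37 C/5% CO2; cpd in DMSO via pin tool; 17.5 h 37 C; CellTiter-Fluor, 30 min; fluorescence.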

[8] = qHTS assay to identify small molecule antagonists of the estrogen related receptor (ERR) signaling pathway from Tox21 library - cell viability counter screen (AID 1224834); note: nearly all actives have a fitted effect of over 30% in size
In short: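 Fluorescence from CellTiter-Fluor gives the viability read-out, taken 30 min after reagent addition. Before that, ERR cells seeded 6 h earlier were incubated with compounds for 17.5 h at 37 C.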

[9] = qHTS assay to identify small molecule antagonists of the constitutive androstane receptor (CAR) signaling pathway - cell viability counter screen (AID 1224837); note: series mostly up to about 92 µM; nearly all actives have a fitted effect of over 45% in size
In short: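 HepG2-CYP2B6-hCAR cells, 2500/well, 4 hr pre-incubation; compound titration, 15 conc.; CITCO 50 nM final; 23 hr, 37 C/5% CO2; CellTiter-Fluor, fluorescence intensity.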

[10] = molecular target: Thyrotropin receptor (Homo sapiens) (UniProt P16473); experiment: qHTS assay to identify small molecule agonists of the thyroid stimulating hormone receptor (TSHR) signaling pathway (AID 1224843; calls by dose curve; note: nearly all actives have a fitted effect of over 45% in size)
Sequence of Thyrotropin receptor (Homo sapiens) (P16473 whole entry, looked up): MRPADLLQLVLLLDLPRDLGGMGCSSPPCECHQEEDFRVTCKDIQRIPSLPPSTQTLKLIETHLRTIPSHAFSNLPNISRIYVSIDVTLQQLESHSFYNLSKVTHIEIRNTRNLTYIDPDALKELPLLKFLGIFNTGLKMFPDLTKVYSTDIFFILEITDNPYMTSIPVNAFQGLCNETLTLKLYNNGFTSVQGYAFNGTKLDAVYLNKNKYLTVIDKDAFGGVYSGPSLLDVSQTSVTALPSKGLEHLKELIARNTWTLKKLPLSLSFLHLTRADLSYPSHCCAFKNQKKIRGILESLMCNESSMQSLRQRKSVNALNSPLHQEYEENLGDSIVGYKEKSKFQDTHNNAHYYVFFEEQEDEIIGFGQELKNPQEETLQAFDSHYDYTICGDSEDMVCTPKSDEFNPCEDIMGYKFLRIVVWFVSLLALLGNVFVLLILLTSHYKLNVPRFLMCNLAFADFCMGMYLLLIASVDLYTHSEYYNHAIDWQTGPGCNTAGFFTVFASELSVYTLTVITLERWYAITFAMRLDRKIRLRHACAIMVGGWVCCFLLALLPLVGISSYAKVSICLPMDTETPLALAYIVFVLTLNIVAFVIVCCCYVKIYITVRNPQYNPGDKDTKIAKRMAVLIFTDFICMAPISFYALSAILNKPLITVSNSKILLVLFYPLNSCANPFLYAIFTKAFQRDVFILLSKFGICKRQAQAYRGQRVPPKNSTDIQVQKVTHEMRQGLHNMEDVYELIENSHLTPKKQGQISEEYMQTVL
In short: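 Steps: seed 800 TSHR-HEK293 cells per well; add test compound and hold 30 min at ambient temperature; dispense cAMP-d2 then anti-cAMP cryptate; incubate 1 h at ambient; measure fluorescence intensity.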

[11] = molecular target: Nuclear receptor subfamily 1 group I member 3 (Homo sapiens) (UniProt Q14994); experiment: qHTS assay to identify small molecule agonists of the constitutive androstane receptor (CAR) signaling pathway (AID 1224839);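 note: HepG2 cells stably carrying human CAR and a CYP2B6 luciferase reporter; series mostly up to about 92 µM; nearly all actives have a fitted effect of over 15% in size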
In short: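 Readout: firefly luciferase luminescence via ONE-Glo. System: HepG2 double-stable for hCAR and CYP2B6-2.2kb. Conditions: 15-point compound titration, PK11195 at 0.75 uM final, 24 h incubation.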

[12] = qHTS assay to identify small molecule antagonists of the estrogen related receptor signaling pathway with the pleiotropic PPARgamma coactivator (PGC) from Tox21 10K library (AID 1224841; call rule not given here; note: series mostly up to about 92 µM; actives are mostly falling curves and most rising ones were filed inactive; nearly all actives have a fitted effect of over 50% in size)
In short: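 PGC/ERR cell line, 2,000 cells/well; 6 h pre-incubation 37 C/5% CO2; compounds (DMSO) pinned in; 18 h, 37 C; One-Glo, 30 min RT; luminescence.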

[13] = qHTS assay to identify small molecule antagonists of the estrogen related receptor (ERR) signaling pathway - cell viability counter screen (AID 1224818);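 note: series mostly up to about 46 µM; viability measured after 17.5 h of compound exposure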
In short: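 Multiplexed counter screen to separate cytotoxic compounds from true ERR modulators. ERR cells received DMSO-dissolved compounds after a 6 h pre-incubation, were exposed 17.5 h at 37 C, then assayed with CellTiter-Fluor fluorescence.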

[14] = qHTS assay to identify small molecule antagonists of the estrogen related receptor (ERR) signaling pathway (AID 1224819;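 note: luminescence from an ERR-driven luciferase reporter measured with One-Glo reagent; series mostly up to about 46 µM; nearly all actives have a fitted effect of over 50% in size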)
In short: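 Seed ERR cells 2,000/well; rest 6 h at 37 C/5% CO2; pin compounds in DMSO; incubate 18 h at 37 C; add One-Glo; wait 30 min at room temperature; measure luminescence.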

[15] = qHTS assay to identify small molecule agonists of the estrogen related receptor (ERR) signaling pathway (AID 1224820)
In short: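 Quantitative HTS of the LOPAC library used NTP ERR reporter cells treated 18 h at 37 C. Signal is luminescence after One-Glo addition and a 30 min room-temperature incubation.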

[16] = system: estrogen-related receptor alpha (ERRalpha) with PGC-1alpha coactivator, human; experiment: qHTS assay to identify small molecule antagonists of the estrogen related receptor signaling pathway with the pleiotropic PPARgamma coactivator (PGC) (AID 1224821; calls by dose curve;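 note: series mostly up to about 46 µM; lower luminescence signal means antagonism of PGC/ERR signalling; nearly all actives have a fitted effect of over 50% in size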)
In short: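 Quantitative HTS for antagonism: PGC/ERR cells received compounds after 6 h attachment and were incubated 18 h at 37 C, with luminescence (One-Glo) as the endpoint.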

[17] = qHTS assay to identify small molecule antagonists of the estrogen related receptor signaling pathway with the pleiotropic PPARgamma coactivator (PGC) cell viability counter screen (AID 1224822; note: series mostly up to about 46 µM)
In short: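 Cells: PGC/ERR, 2,000/well, 1536-well format. Pre-incubation 6 h, 37 C/5% CO2. Compound exposure 17.5 h, 37 C. Detection: CellTiter-Fluor, 30 min, fluorescence.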

[18] = qHTS assay to identify small molecule agonists of the estrogen related receptor signaling pathway with the pleiotropic PPARgamma coactivator (PGC) (AID 1224823)
In short: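 Cell-based luciferase assay in the NTP-supplied PGC/ERR line, 2,000 cells/well; 18 h compound exposure at 37 C, luminescence after One-Glo.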

[19] = qHTS assay to identify small molecule agonists of the estrogen related receptor signaling pathway with the pleiotropic PPARgamma coactivator (PGC) from Tox21 10K library (AID 1224842); note: nearly all actives have a fitted effect of over 15% in size
In short: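 PGC/ERR reporter cell line, 2,000 cells per well, incubated 6 h at 37 C before 23 nL compound in DMSO was added. After 18 h at 37 C, One-Glo luminescence read following 30 min at room temperature.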
% is set by controls: 0 for no effect and ±100 for the full control effect.

CCOC(=O)COC(=O)c1cc(Oc2ccc(C(F)(F)F)cc2Cl)ccc1[N+](=O)[O-]
inactive: Potency [1] | Potency [2] | Potency [3] | Potency [4] | Potency [5] | Potency [6] | Potency [7]

CC/C=C\CCOC(=O)CC
inactive: Potency [1] | Potency [2] | Potency [8] | Potency [4] | Potency [5] | Potency [9] | Potency [7] | Potency [10]

Nc1cccc(S(=O)(=O)c2cccc(N)c2)c1
inactive: Potency [1] | Potency [2] | Potency [8] | Potency [4] | Potency [5] | Potency [6] | Potency [11] | Potency [7] | Potency [12] | Potency [10]

COc1ccnc(CS(=O)c2nc3ccc(OC(F)F)cc3[nH]2)c1OC (stereo unspecified)
inactive: Potency [1] | Potency [2] | Potency [8] | Potency [4] | Potency [6] | Potency [11] | Potency [7] | Potency [10]

CCCn1cnc2c1c(=O)n(CCCCC(C)=O)c(=O)n2C
inactive: Potency [1] | Potency [2] | outcome [13] | Potency [14] | outcome [15] | Potency [16] | outcome [17] | outcome [18] | Potency [8] | Potency [4] | Potency [5] | Potency [9] | Potency [6] | Potency [11] | Potency [7] | Potency [12] | Potency [10]

CC(CSC(=O)c1ccccc1)C(=O)N1C[C@@H](Sc2ccccc2)C[C@H]1C(=O)O (stereo partly specified)
inactive: activity change, negative = cytotoxicity [1] -1.14% [at 15.8 µM] | activity change, negative = cytotoxicity [2] -2.34% [at 19 µM] | viability change, negative = cytotoxic [8] 7.27% [at 19 µM] | activity change, negative = inhibition [4] 0.3% [at 23.6 µM] | viability change, negative = cytotoxic [5] 5.15% [at 19 µM] | viability change, negative = cytotoxic [7] 17.4% [at 19 µM] | activity, negative = inhibition [12] 1.67% [at 19 µM] | activation [19] 0.512% [at 19 µM] | activation [10] -0.691% [at 19 µM]

c1ccc(C(O[C@H]2CCCN(CCc3ccc4c(c3)OCO4)C2)c2ccccc2)cc1
inactive: Potency [1] | Potency [2] | Potency [8] | Potency [4] | Potency [5] | Potency [9] | Potency [7] | Potency [10]

O=C(CS)Nc1ccccc1
inactive: Potency [1] | Potency [2] | Potency [8] | Potency [4] | Potency [5] | Potency [9] | Potency [7] | Potency [10]

CCCCC(CC)COC(=O)CCCCCCCCC(=O)OCC(CC)CCCC (stereo unspecified)
inactive: Potency [1] | Potency [2] | Potency [8] | Potency [4] | Potency [5] | Potency [9] | Potency [6] | Potency [11] | Potency [7] | Potency [19] | Potency [10]
